# From PubChem
# Most compounds without a hit are left out; they make up all but 2.9% or so of the library.
# TRPM1 prom inh: inhibitors of MITF-driven TRPM1 promoter in melanoma cells. SK-MEL-5 TRPM1 promoter luciferase, 24 h. inhibition, % at 12.5 µM. 0.83% of 330,000 active. AID 488899;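 active = mean inhibition across replicates of 60% or more, whatever share of single replicates reaches that level; inconclusive = some that reach 60%, reason not given; inactive = mean inhibition across replicates below 60%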
# MITF act: MITF TRPM1 promoter activation in melanoma cells; SK-MEL-5 TRPM1-promoter luciferase, 24 h; % of positive control, neutral wells = 0; activation, % at 12.5 µM; 0.75% of 300,000 active; AID 588334;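 active = mean activation of at least 80% with every replicate also reaching 80%; inconclusive = mean reaches 80% but some replicate falls short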;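 also: 0% = neutral control wells and 100% = parthenolide positive control wells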
# NSD2 inh: NSD2 (human) methyltransferase inhibition. inhibition, % at 12.5 µM. 0.54% of 310,000 active. AID 743445. NSD2 peptide methylation, AlphaScreen, 120 min. O96028; in the data active = inhibition above about 50%
# PfHsp90 set2: inhibits growth of yeast expressing Plasmodium falciparum Hsp90 | S. cerevisiae expressing PfHsp90, BacTiter-Glo ATP, 48 h; yeast lacking PDR1 and PDR3 efflux regulators | inhibition, % at 9.4 µM | 0.32% of 310,000 active;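 active = every replicate shows inhibition above about 80%, whatever the replicate mean, limit read from the data; inconclusive = mean inhibition reaches the set limit but some replicate falls short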;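 also: 0% = DMSO neutral controls and 100% = 20 µM radicicol positive controls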
# Wnt act: activators of Wnt/beta-catenin signaling | Wnt/beta-catenin reporter cell assay, activator, plate reader | activation, % at 9.35 µM | 1.2% of 300,000 active; in the data active = activation above about 30%, passing the limit was not always enough; inconclusive = no clear call, values can overlap the other calls;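 also: 0% = neutral control wells and 100% = positive control wells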
# N-glyco inh: blocks N-linked glycosylation in D54 reporter cells; reporter increase, % at 12.5 µM; D54 ERlucT glycosylation luciferase reporter, 24 h; percent of 100 nM tunicamycin response; 0.23% of 360,000 active; AID 588692;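 active = mean luciferase reporter signal, scaled so untreated is 0 and the glycosylation-blocking control 100, at or above a set limit in every replicate; inconclusive = mean reaches the limit but not every replicate does; inactive = mean below the limit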;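 also: luciferase carries N-glycosylation sites so blocking glycosylation raises the light; 0% = median of neutral control wells and 100% = median of 100 nM tunicamycin wells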
# Active calls of the source: *; u = inconclusive; x = no result given.
SMILES,TRPM1 prom inh,MITF act,NSD2 inh,PfHsp90 set2,Wnt act,N-glyco inh
Oc1c(CN2CCc3ccccc3C2)cc(Cl)c2cccnc12,75*,-74,x,102*,x,-10
O=c1cc(-c2ccccc2)[nH]n1-c1nc2ccccc2[nH]1,15,-13,-4,-2,x,41*
CCOC(=O)C(C)N1C(=O)S/C(=C/c2cc(C)n(-c3ccccn3)c2C)C1=O (stereo not given),-33,34,7,-21,47*,-5
OC(c1ccccc1)(c1ccccc1)C1CCN(CCCOc2ccc(-c3ccc(F)cc3F)cc2)CC1,x,x,x,x,-27,x
O=C(Nc1cccc([N+](=O)[O-])c1)Nc1cccc([N+](=O)[O-])c1,-9,11,4,20,3,-10
COc1ccccc1-c1cccc2c3c([nH]c12)[C@@H]1C[C@H]2[C@@H](C(=O)N1CC3)[C@H](C)ON2C,x,x,x,x,-2,x
CC(C)[C@H](NC(=O)C1CCCC1)C(=O)N1CCC[C@H]1C(=O)NCCc1ccccc1Cl,x,x,x,x,8,x
CSC1=C(C#N)C(=O)NC(c2ccccc2O)S1 (stereo not given),0,x,18,-11,0,2
COc1ccc(NC(=O)c2cc(F)cc(F)c2)cc1Cl,-75,x,17,-9,56*,1
Fc1ccc(-c2nnc(NC3=NCCCCC3)o2)cc1,62*,-60,x,45,x,-17
O=C(c1ccccc1)c1c[nH]cc1-c1ccccc1,-21,x,-2,-28,1,0
O=C(O)CCNc1ccc(NCCC(=O)O)c2c1C(=O)c1ccccc1C2=O,25,-24,56*,14,0,-4
O=C(/C=C/c1ccccc1Cl)N1CCOCC1,-16,x,-1,-10,2,-1
O=C(/C=C/c1ccc2c(c1)OCO2)Nc1nncs1,x,x,-4,x,61*,-7
Fc1ccc(CN2CCN(c3ncc(Cc4ccccc4)cn3)CC2)c(Cl)c1,x,x,x,x,-15,x
O=C(N1CCN(c2ccccn2)CC1)C(Cl)(Cl)Cl,-15,19,-1,5,x,1
O=C(Nc1ccc(Cl)cn1)c1ccc([N+](=O)[O-])o1,34,-31,9,-11,54*,10
CCOc1ccccc1NC(=O)c1cc(S(=O)(=O)NCc2ccco2)ccc1F,0,4,-1,-33,8,0
CC12C=CC(=O)C=C1CCC1C2C(O)CC2(C)C1CCC2(O)C(=O)CO (stereo not given),-7,1,x,-16,2,1
CN(Cc1ccco1)C(=O)C1CCC(=O)N(CCc2cccc(F)c2)C1 (stereo not given),2,1,10,4,-1,0
Cc1cc(NC(=O)c2cccc(Oc3ccccc3)c2)n[nH]1,-13,19,0,18,-1,-5
CCN1C(=NCCN2CCOCC2)N[C@@H](c2ccccc2)C(C(=O)OC)=C1C,-6,4,x,-6,-2,0
c1ccc(-c2cc3ccccc3[nH]2)cc1,-92,96*,x,12,28,-3
COCCCNC(=O)[C@H]1O[C@@H](n2cnc3c(=O)[nH]c(N)nc32)[C@H](O)[C@@H]1O,x,x,-5,x,-3,x
COc1ccc(Cn2c(-c3ccc(C)cc3)c[n+]3ccccc23)cc1,78*,-76,0,22,-7,1
SMILES,TRPM1 prom inh,MITF act,NSD2 inh,PfHsp90 set2,Wnt act,N-glyco inh
CN1CCN(c2nc3ccccc3nc2NS(=O)(=O)c2ccc(Br)cc2)CC1,-4,7,3,-9,-3,1
COC(=O)[C@]12C[C@H](CC(=O)NCC34CC5CC(CC(C5)C3)C4)C(=O)N(Cc3ccccc3)C1=C[C@H](C(C)(C)C)O[C@@H]2C,x,x,x,x,-21,x
CCN1C(=O)/C(=C2/C=Cc3ccccc3N2C)OC1=S,-96,101*,7,-5,x,1
Cc1nc(N2CCN(C(=O)C3CC3)CC2)c2c3c(sc2n1)CC(C)CC3 (stereo not given),x,x,-1,x,x,x
CC(=O)c1ccc(NC(=O)c2noc3c2CCCCC3)cc1,-84,89*,-2,x,x,-7
Nc1ccn([C@@H]2O[C@H](C(=O)NCC(=O)N3CCOCC3)[C@@H](O)[C@H]2O)c(=O)n1,x,x,-3,x,-1,x
CCCCCCCNC(=O)C1(CC2CC(c3ccc(Cl)cc3)=NO2)CCNCC1 (stereo not given),88*,-87,x,13,-2,-12
NC(=O)c1cccc(-c2csc(C(O)c3ccccc3)n2)c1 (stereo not given),x,x,28,x,2,2
C#CCOCCOCCOCCNc1nc(N2CCOCC2)nc(N2CCN(C(=O)[C@H](CCC(=O)O)n3cc(C(N)CO)nn3)CC2)n1 (stereo not given in full),x,x,5,x,x,x
Cc1ccc(O)c(NC(=O)c2cc(-c3cccs3)on2)c1,-113,122*,x,26,-12,8
CCOC(=O)Cc1csc(NC(=O)c2ccc(C)cc2)n1,-17,19,-2,2,2,1
Cc1ccccc1NC(=O)[C@@H]1CCCN1S(=O)(=O)c1cccc2cccnc12,x,x,-3,x,x,x
COc1ccc(C2CC(c3ccc4ccccc4c3OC(C)=O)=NN2C(C)=O)cc1 (stereo not given),-50,x,-2,-6,58*,1
Cc1ccc2nc(-c3ccc(NC(=O)CSc4nc(N)cc(=O)[nH]4)cc3)sc2c1,-71,66,1,1,56*,-5
Cc1nc(NC(=O)c2ccc3c(c2)OCO3)ccc1Br,-130,129*,1,-13,-3,-2
N#CC(c1cccc(Cl)c1)c1ccc2c(C(F)(F)F)cc(C(F)(F)F)nc2n1 (stereo not given),74*,-75,5,16,x,-10
Cc1ccc(NC(=O)CCC(=O)c2cccs2)c(Br)c1,-83,86*,-2,14,23,-2
COc1ccccc1-c1cc(C(=O)N2CCCC2)no1,-51,51,-11,-26,37*,-11
O=C(Cn1ccccc1=S)c1ccc(Cl)c(Cl)c1,x,x,23,x,20,0
O=C(c1ccccc1)c1cc2ccccc2o1,-105,108*,1,7,11,-2
O=C(NCCN1CCCC1)c1ccccc1Cl,-2,1,-1,5,0,1
Nc1[nH]c(C(=O)c2ccccc2)c(-c2ccccn2)c1C(=O)c1c[nH]c2ccc(F)cc12,x,x,x,x,3,x
O=C(Nc1ccc2ccccc2c1)c1ccc(Cl)cc1Cl,-58,70,-2,-28,39*,-14
O=[N+]([O-])c1ccc(O)c(CN2CCCCCC2)c1,6,x,-3,-14,3,5
O=C(CC(=O)c1ccccn1)c1ccccc1,-60,55,2,-11,50*,-5
